This is a sample that favours compounds with a hit; in the whole collection about 3.5% have one here.
ERa coact inh = ER-alpha (human) coactivator binding inhibition; inhibition, % at 25.6 µM; AID 629; 1.7% of 86,000 active; TR-FRET ER-alpha LBD / SRC-1 peptide, estradiol-bound; in the data active = inhibition above about 50%;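 also: 0% = receptor plus peptide control and 100% = peptide only without receptor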
ERa SRC1 pot = ER-alpha (human) coactivator binding potentiation | P03372 | TR-FRET ERalpha-LBD/SRC-Cy5 coactivator binding, 2 h; 100 = basal binding, no effect | coactivator binding (% of control), % at 25.6 µM | 1.3% of 86,000 active | AID 639; in the data active = activity above about 200%;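 also: binding measured in presence of low estradiol as agonist stimulus; 0% = peptide alone without receptor and 100% = receptor with peptide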
Smad3 FoxH1 inh = Smad3 (human) transcription factor binding inhibition; P84022; TR-FRET Smad3/Dy647-FoxH1 peptide binding, europium anti-His; inhibition, % at 25 µM; 0.29% of 88,000 active;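 active = compounds that reduce the energy-transfer binding signal between the protein and its labelled peptide by more than half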;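 also: 0% = Smad3 plus labelled peptide maximal FRET and 100% = peptide-only background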
Target sequence (P84022 whole entry, looked up): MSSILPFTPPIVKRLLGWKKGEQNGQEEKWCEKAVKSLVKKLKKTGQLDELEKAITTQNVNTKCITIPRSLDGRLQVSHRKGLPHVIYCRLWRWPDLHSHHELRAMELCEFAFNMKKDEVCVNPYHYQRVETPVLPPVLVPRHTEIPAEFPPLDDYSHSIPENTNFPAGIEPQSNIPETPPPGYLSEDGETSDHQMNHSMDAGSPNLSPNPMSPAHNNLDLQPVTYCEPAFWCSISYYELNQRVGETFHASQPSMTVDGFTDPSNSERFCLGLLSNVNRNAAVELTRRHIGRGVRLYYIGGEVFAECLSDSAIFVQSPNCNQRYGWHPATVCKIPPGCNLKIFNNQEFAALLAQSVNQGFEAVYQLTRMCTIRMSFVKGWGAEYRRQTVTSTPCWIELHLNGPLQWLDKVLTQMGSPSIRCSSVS
MT1-MMP txn act = activates MT1-MMP transcription; HT1080 MT1-MMP promoter luciferase reporter, luminescence, overnight; hits give high values; activation factor at 10 µM; 0.16% of 86,000 active;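 active = activation factor of at least 2 for MT1-MMP transcription at 10 µM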
MMP13 inh = inhibitors of human MMP13; P45452; MMP-13 fTHP FRET cleavage, Mca fluorescence; inhibition, % at 4 µM; 0.07% of 65,000 active; AID 570;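 active = inhibition above the mean of compound-free control plate wells plus 3 SD, cut at about 14% in these data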;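 also: 0% = DMSO wells and 100% = wells with reference MMP-13 inhibitor after basal subtraction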
ERb coact inh = ER-beta (human) coactivator binding inhibition. Q92731. AID 633. TR-FRET ER-beta LBD / SRC1-Cy5 peptide binding; receptor agonist-loaded with 1 µM estradiol. inhibition, % at 25.6 µM. 1.3% of 86,000 active;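 active = compounds whose percent inhibition of the receptor-coactivator binding signal exceeds about 50% in the single-dose screen, limit read from the data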;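 also: 0% = receptor plus peptide wells without compound and 100% = peptide-only wells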
Starred values were filed as active, the others as inactive; / = no result given; [ ] = another dose, or the depositor's remark.

SMILES	ERa coact inh	ERa SRC1 pot	Smad3 FoxH1 inh	MT1-MMP txn act	MMP13 inh	ERb coact inh
COc1ccc(CN2CC(C(=O)NCCCN3CCN(C)CC3)CC2=O)cc1 (centres undefined)	-1	111	7	/	-1	0
CN(C)c1ccc(C=Nc2ccc(N(C)C)cc2)cc1	-21	78	1	1.6	/	58*[fluorescence artefact?]
CCc1cc(=O)oc2cc(OCC(=O)N3CCc4ccccc43)ccc12	10	200*[fluorescence artefact?]	-8	1.1	-8	4
CC1CCN(S(=O)(=O)c2ccc3c(c2)oc(=O)n3CC(=O)NCc2ccc3c(c2)OCO3)CC1	-1	115	7	1.1	7	-4
Cc1ccc(S(=O)(=O)c2c(N)n(Cc3ccco3)c3nc4ccccc4nc23)cc1C	1	220*	1	1.1	/	3
CCN(CC)c1ccc(-c2c(C#N)c(N)nc(OC)c2C#N)cc1	21	213*[fluorescence artefact?]	8	0.9	-207	26
Cc1ccc(Nc2ncnc3c2oc2ccccc23)cc1	10	104	11	1.8	/	-3
O=C(O)c1ccccc1N[C@H](c1ccccc1)c1ccc2cccnc2c1O	/	/	-2	/	/	/
CN1CCN(c2ccc(Cl)cc2NC(=O)c2nn(-c3ccccc3)c(=O)c3ccccc23)CC1	13	242*[fluorescence artefact?]	0	1.2	0	37
Clc1ccc(-c2nnc(N3CCCC3)nn2)cc1	-24	114	1	/	0	-13
Cc1cc2ccccc2n1CCNC(=O)c1ccc(S(=O)(=O)N2CCOCC2)cc1	70*[fluorescence artefact?]	98	7	1.1	-2	31
CCOC(=O)c1c(NC(=O)CSc2nnc(CNC(=O)c3ccco3)n2C)sc2c1CCC2	65*	76	6	1.1	2	23
Cc1occc1C(=O)N/N=C/c1cnn(C)c1C	1	106	7	1.6	/	-3
COc1ccccc1NC(=O)c1ccc(Br)o1	30	111	-18	1.3	2	41
CSC1=NC(NCCCO)c2c(sc3c2CC(C)(C)OC3)N1 (centres undefined)	-16	98	-2	1	-27	-3
CCCN(CC1CC1)S(=O)(=O)c1ccc(S(N)(=O)=O)cc1	/	/	/	1	-1	/
COc1ccc(C(=O)NCCn2ccc3ccccc32)cc1	4	104	-4	1.1	2	2
COC(=O)C1=C(C)NC(C)=C(C(=O)OC)C1c1cc2cc(C)ccc2[nH]c1=O	1	114	0	1	-29	4
O=C(CSc1nc2c(cnn2-c2ccccc2)c(=O)[nH]1)c1ccc(Cl)cc1	14	329*	4	1	-2	8
COc1cc(C(=O)NCC(=O)n2nc(C)cc2C)cc(OC)c1OC	-1	108	12	1	-3	-2
COc1ccc(OC)c(S(=O)(=O)Nc2ccccc2SC)c1	-5	89	2	1.1	8	-7
Cc1ccc(-n2nnnc2SCC(=O)c2c(N)n(CC(C)C)c(=O)n(C)c2=O)cc1	-8	242*	3	1.1	-4	-6
Brc1ccc2ncnc(Nc3ccc(N4CCOCC4)cc3)c2c1	59*[fluorescence artefact?]	32	29	1.1	5	82*[fluorescence artefact?]
C=CCN(CC(=O)NCc1ccc(OC)cc1)C(=O)c1csnn1	-2	108	-18	1.1	-1	2
O=c1oc2ccccc2n1CCn1c2ccccc2c2nc3ccccc3nc21	77*	146	2	0.9	-4	49
SMILES	ERa coact inh	ERa SRC1 pot	Smad3 FoxH1 inh	MT1-MMP txn act	MMP13 inh	ERb coact inh
COc1ccc(-c2nc(CSCC(=O)NCc3ccc4c(c3)OCO4)c(C)o2)cc1OC	/	/	/	/	-12	/
O=C(NC(=Nc1ccccc1)N1CCOCC1)Nc1ccccc1	10	108	0	1.2	16*	-4
O=C(O)Cn1c(SCCOc2ccccc2F)nc2ccccc21	/	/	/	1.1	5	/
Cc1noc(C)c1S(=O)(=O)N(CC(=O)O)c1ccc2c(c1)OCO2	41	60	-1	0.9	2	54*
O=C(Cn1c(=O)oc2cc(S(=O)(=O)N3CCCC3)ccc21)Nc1ccc(C(F)(F)F)cc1	69*[fluorescence artefact?]	144	0	1	-9	3
COC(=O)c1ccc2c(c1)N(Cc1nc(-c3cccc(C)c3)oc1C)C(=O)C1CCCN21 (centres undefined)	59*	93	-2	1.3	-6	42
CC(C)N(C(=O)CSc1nc2ccccc2n1Cc1ccc(F)cc1)C(C)C	-1	89	10	1.2	/	-21
O=C1c2cccc(O)c2C(=O)c2c(O[C@@H]3O[C@H](CO)[C@@H](O)[C@H](O)[C@H]3O)cccc21	/	/	70*	/	/	/
CCOc1ccccc1N1CCN(c2nc3ccccc3nc2C(C#N)C(=O)OC(C)C)CC1 (centres undefined)	2	95	-1	1.1	9	-1
CC(C)N1C(=O)CCC1C(=O)N1CCCc2ccccc21 (centres undefined)	0	105	7	1.1	0	-1
CC(C)CNC(=O)COc1ccc2c3c(c(=O)oc2c1)CCC3	/	/	/	1	-29	/
CN1CCN(c2ccc(NC(=O)c3cccc(OCc4ccccc4)c3)cc2)CC1	37	42	13	1.3	1	62*[fluorescence artefact?]
O=C(Nc1ccc(N2CCCC2)cc1)c1ccccc1F	96*[fluorescence artefact?]	17	10	/	/	80*[fluorescence artefact?]
CCOC(=O)CSc1nnc(-c2cccs2)n1-c1ccccc1	14	88	11	1.1	2	-10
O=C(Cn1nnc(-c2ccccc2NC(=O)c2ccco2)n1)NC1CCCCC1	47	288*[fluorescence artefact?]	-14	1.1	4	21
COC(=O)C1CCN(C(=O)Cc2ccc(Br)cc2)CC1	55*[fluorescence artefact?]	50	5	1.3	2	66*[fluorescence artefact?]
O=C(CCn1c(=O)[nH]c2ccsc2c1=O)N1CCN(Cc2ccc3c(c2)OCO3)CC1	6	102	6	/	-5	4
CCOC(=O)c1c(NC(C)=O)sc2c(OC)c(Br)ccc12	-2	106	2	1.2	/	-29
O=C(O)c1cn(-c2ccccc2)nc1-c1ccncc1	0	112	10	1.2	-11	-2
COc1ccccc1NC(=O)c1[nH]c(C)c(C(C)=O)c1C	-1	105	10	1.2	3	-6
CCSc1nnc(NC(=O)COc2ccc3ccccc3c2)s1	21	259*[fluorescence artefact?]	6	1.1	/	11
Cn1nnnc1SCC(=O)N(C1CCCCC1)C1CCCCC1	-5	108	-9	1.1	-3	51*[fluorescence artefact?]
CCOC(=O)CSc1nc2ccccc2n1C(=O)OCC	-7	103	-9	1	-1	-5
CCCNC(=O)C(=O)Nc1ccc(N(C)C)cc1	-2	105	91*[fluorescence artefact?]	1.7	/	-5
O=C(CN1CCN(Cc2ccc(Cl)cc2)C1=O)NCCCN1CCN(c2ccc(F)cc2)CC1	-5	277*[fluorescence artefact?]	6	1.1	/	-4
